SENP7 inh = SENP7 protease inhibitors, primary screen, biochemical, luminescence, uHTS. Sentrin-specific protease 7 (Homo sapiens), Q9BQF6. AID 434973, 2010. 330,000 tested, 1.5% active. recombinant SENP7, Z-RLRGG-aminoluciferin luminescence, 40 min. inhibition, % at 5 µM;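 active means inhibition above about 50% at the single test dose, limit read from the data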;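 further: plate controls were DMSO with enzyme for no effect and no enzyme buffer wells for full effect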
EBI2 antag = EBI2 receptor antagonists, beta-arrestin recruitment, primary screen, cell-based, luminescence, 7a,25-OHC stimulation, uHTS. G-protein coupled receptor 183 (Homo sapiens), P32249. 360,000 tested, 0.81% active. inhibition, % at 5 µM. 7a,25-OHC stimulated; in the data active means inhibition above about 38%;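 further: enzyme fragment complementation signal reports receptor beta-arrestin coupling in cells; 0% = agonist plus DMSO wells and 100% = wells without agonist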
Target sequence (P32249 whole entry, looked up, the tested form may be a part): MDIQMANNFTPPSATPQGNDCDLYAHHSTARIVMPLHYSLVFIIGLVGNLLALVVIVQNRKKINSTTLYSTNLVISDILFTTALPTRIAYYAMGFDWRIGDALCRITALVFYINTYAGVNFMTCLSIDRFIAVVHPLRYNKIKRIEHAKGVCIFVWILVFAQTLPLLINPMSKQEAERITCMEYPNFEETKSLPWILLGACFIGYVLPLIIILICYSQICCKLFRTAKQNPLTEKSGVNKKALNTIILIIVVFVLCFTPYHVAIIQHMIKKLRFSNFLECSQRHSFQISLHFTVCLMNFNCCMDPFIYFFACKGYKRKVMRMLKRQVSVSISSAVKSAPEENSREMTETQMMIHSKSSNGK
SENP8 block-1 = SENP8 protease inhibitors, primary screen, biochemical, luminescence; Sentrin-specific protease 8 (Homo sapiens), Q96LD8; purified SENP8, Z-RLRGG-aminoluciferin cleavage; inhibition, % at 10 µM; 330,000 tested, 1.2% active; AID 2540, 2010; in the data active means inhibition above about 50%
AHR activator = AHR activators, primary screen, cell-based, luminescence, luciferase reporter, human; Aryl hydrocarbon receptor (Homo sapiens), P35869; activation, % at 5 µM; 320,000 tested, 2.5% active; AHR-responsive luciferase reporter cells; in the data active means activation above about 47%;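 further: 0% = vehicle wells and 100% = reference agonist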
SENP6 block = SENP6 protease inhibitors, primary screen, biochemical, luminescence, uHTS; 330,000 tested, 1.8% active; Sentrin-specific protease 6 (Homo sapiens), Q9GZR1; inhibition, % at 10 µM; Recombinant SENP6 catalytic domain, aminoluciferin luminescence;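 active means inhibition above about 50% at the single tested dose, limit read from the data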;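 further: plate controls were DMSO wells with enzyme for no effect and DMSO wells lacking enzyme for full effect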
SENP8 block-2 = human SENP8 protease inhibitors, primary screen, biochemical, fluorescence, Nedd8 protein substrate, uHTS. Sentrin-specific protease 8 (Homo sapiens), Q96LD8. recombinant SENP8. inhibition, % at 20 µM. 360,000 tested, 0.64% active; in the data active means inhibition mostly above about 40%, no sharp cut-off; inactive means mostly below about 27%
* marks the source's active call; other numbers are inactive results; / = no result shown. Compounds with a hit are over-represented: about 5% of the library has one in this group of screens.

SMILES	SENP7 inh	EBI2 antag	SENP8 block-1	AHR activator	SENP6 block	SENP8 block-2
CCNC(=S)/N=C(\N)Nc1nc(C)c2cc(C)ccc2n1	-9.5	17.0	-13.7	77.3*	-19.4	4.1
Cc1ccc(Nc2c(-c3ccccc3)nc3cnccn23)cc1	-1.1	15.6	1.7	3.3	-20.5	-403.4
CCOc1ccc(C(=O)/C=C/c2cc(OC)c(OC)c(OC)c2)cc1	9.4	12.4	10.8	-0.6	9.2	-227.8
O=C(CSc1nnc(-c2ccccc2)o1)N1CCCCC1	2.9	-8.7	-2.0	-2.7	-10.8	8.9
Cc1c(-c2nc(-c3ccc(C(F)(F)F)cc3)no2)n(C)oc1=O	4.3	-6.6	2.7	101.2*	18.2	-298.1
COc1ccc(NC(=O)CC2Oc3ccccc3NC2=O)c(OC)c1 (stereo unspecified)	-3.1	-1.0	-3.5	8.2	-8.3	13.8
C=CCNC(=S)NC(=O)c1oc2ccccc2c1C	5.7	0.9	-8.8	66.3*	3.8	4.3
COc1cc(/C=N/NC(=O)c2ccoc2C)cc(OC)c1OC	0.5	6.0	0.2	36.8	-4.0	2.3
CCCCNC(=O)C(=O)NCC1CCCN1S(=O)(=O)c1cccs1 (stereo unspecified)	-7.6	-2.7	-7.0	-0.1	-12.8	3.9
N#Cc1cc2cc3c(cc2nc1SCC(=O)N1CCCC1)OCCO3	0.0	-11.5	-0.8	0.6	-17.1	-144.5
N#Cc1cc(Oc2cccc3cccnc23)c(-n2nnc3ccccc32)cc1C#N	-8.2	79.2*	-9.5	21.9	-1.4	-1.7
Cc1ccc(OCc2nnc(SCC(=O)N3c4ccccc4Sc4ccc(Cl)cc43)o2)cc1	4.9	34.7	-1.7	4.7	-3.4	-4.1
Cc1cc(C)c2c(N)c(C(=O)c3cccc(Cl)c3)sc2n1	-6.4	-1.8	-5.9	47.5*	-4.7	-0.9
CC(=O)Nc1ccc2nc(NC(=O)c3ccc([N+](=O)[O-])o3)sc2c1	-6.4	5.3	2.1	57.6*	6.4	-71.7
Nn1c(-c2ccccn2)nnc1-c1ccccn1	-9.9	-4.5	-15.3	5.1	0.9	18.1
CSc1ncccc1C(=O)NCCc1ccccc1F	-2.6	-7.4	-1.2	-2.0	-2.1	21.5
COc1ccc(C(C)(C)C)cc1NC(=O)c1c(C)noc1C	3.1	-12.2	0.1	81.2*	-2.9	9.0
O=C(CSc1ccc2ccccc2n1)c1ccccc1	9.0	-3.8	-8.5	68.0*	-7.1	20.5
O=C(Nc1ccc2c(c1)OCO2)c1ccc(NC2CC2)c([N+](=O)[O-])c1	3.1	-12.2	8.3	51.7*	-5.1	24.8
Cc1cccc(/C=C/c2onc(C)c2[N+](=O)[O-])n1	-2.7	/	2.3	-8.3	1.3	/
Cc1ccccc1/C=N\NC(=O)c1ccccc1-n1cccc1	-2.4	3.8	0.2	67.9*	-0.4	8.4
CCCCNC(=O)c1ccc2nc(CC)c(N(C)Cc3ccc(OC)cc3)n2c1	/	10.1	/	/	/	-0.9
Cc1c(-c2ccccc2)nc(-c2ccccc2)[nH]c1=O	0.5	10.0	-4.4	23.9	-0.4	-0.1
COc1cc(CNn2cn[nH]c2=S)cc(Cl)c1OCc1ccc(F)cc1	7.4	0.4	3.2	87.3*	0.0	6.0
CN1CCSc2ccc(C(=O)Nc3cccc(F)c3)cc21	90.3*	-3.8	83.1*	125.7*	94.2*	-418.0
Cc1ccnc(N2C(=O)c3ccccc3C2Nc2cccc(C)c2C)c1 (stereo unspecified)	-4.6	-0.6	3.1	2.3	-5.8	4.9
Cc1ccc(C(=O)OCC(=O)N(CC(C)C)c2c(N)n(Cc3ccccc3)c(=O)[nH]c2=O)s1	-2.1	5.0	7.0	-0.8	13.4	-8.7
CCCN1C(=O)C(=O)N(CC(=O)N2c3ccccc3NC(=O)CC2C)C1=O (stereo unspecified)	/	1.5	/	/	/	17.0
Cc1ccc(S(=O)(=O)N2c3ccccc3NC(=O)C2CC(=O)Nc2ccccc2)cc1 (stereo unspecified)	-12.6	-1.9	-4.4	63.6*	-13.6	8.4

Compound activity: PubChem BioAssay, several laboratories
